From PubChem BioAssay (NCI)
About 83,000 compounds went through this panel and 20% of them were active in at least one assay; those are over-represented in the sample as a whole.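 The test compound was applied at a single concentration to cells in 96-well plates for 48 hours, and percent growth was recorded.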 Unmarked numbers belong to inactive results. The source made the active and inactive calls. Rule for the calls: active = growth percent below 10; inactive = the rest.

Legend:
Test in all cases: NCI-60 one-dose screen, 48 h (100 = growth as untreated, 0 = no growth, -100 = all killed)
Details in all cases: 10 µM unless noted
[1] = test system: HCT-15 colon
[2] = test system: HT29 colon
[3] = test system: SNB-75 CNS
[4] = test system: SNB-19 CNS
[5] = test system: U251 CNS
[6] = test system: PC-3 prostate
[7] = test system: SK-MEL-5 melanoma
[8] = test system: UACC-62 melanoma
[9] = test system: LOX IMVI melanoma
[10] = test system: SK-MEL-28 melanoma
[11] = test system: SK-MEL-2 melanoma
[12] = test system: EKVX NSCLC
[13] = test system: SN12C renal
[14] = test system: UO-31 renal
[15] = test system: TK-10 renal
[16] = test system: ACHN renal
[17] = test system: CAKI-1 renal
[18] = test system: A498 renal
[19] = test system: CCRF-CEM leukemia
[20] = test system: MOLT-4 leukemia

Row | Compound | growth [1] | growth [2] | growth [3] | growth [4] | growth [5] | growth [6] | growth [7] | growth [8] | growth [9] | growth [10] | growth [11] | growth [12] | growth [13] | growth [14] | growth [15] | growth [16] | growth [17] | growth [18] | growth [19] | growth [20] [%]
1 | CC1(C)CC[C@]2(C(=O)O)CC[C@]3(C)C(=CC[C@@H]4[C@@]5(C)C/C(=C/c6ccco6)C(=O)C(C)(C)[C@@H]5CC[C@]43C)[C@@H]2C1 | -38.6% [100 µM] (active) | -56.7% [100 µM] (active) | -15.6% [100 µM] (active) | -9.61% [100 µM] (active) | -36.1% [100 µM] (active) | -16% [100 µM] (active) | -75.8% [100 µM] (active) | -89.7% [100 µM] (active) | -95.1% [100 µM] (active) | -79.5% [100 µM] (active) | -69.3% [100 µM] (active) | -19.6% [100 µM] (active) | -52.3% [100 µM] (active) | -98.1% [100 µM] (active) | -19.1% [100 µM] (active) | -71.8% [100 µM] (active) | -35% [100 µM] (active) | -42.5% [100 µM] (active) | 4.17% [100 µM] (active) | –
2 | CN(C)c1cc(NN=C(c2ccc(O)cc2)c2ccc(O)cc2)c([N+](=O)[O-])cc1[N+](=O)[O-] | 46.4% | 114% | 98% | 67.7% | 70.8% | 87.8% | 26% | 71.7% | 43.7% | 81.5% | -12.1% (active) | 94.2% | 93.8% | 1.38% (active) | 136% | 50.1% | 74.8% | 135% | 107% | –
3 | Cc1ccccc1OC(=O)c1cccc(Cl)c1 | 104% | 103% | 86.2% | 109% | 129% | 92.2% | 103% | 105% | 98% | 113% | 103% | 99.2% | 110% | 80.2% | 108% | 107% | 109% | 90.5% | 98% | –
4 | CCCCCC1CCCCN1C(=O)OCCCC (centres undefined) | 101% | 103% | 81.4% | 105% | 104% | 111% | 99.4% | 76.4% | 94.7% | 116% | 102% | 89.1% | 73.3% | 84.3% | 95.6% | 104% | 79.7% | 88.1% | 84.6% | –
5 | O=c1c2c3c(sc2n2cnnc2n1Cc1ccccc1)CCCC3 | 93.4% | 100% | 111% | 99% | 102% | 99.7% | 98% | 91.8% | 97.6% | 116% | 97.6% | 71.2% | 105% | 7.39% (active) | 115% | 99.1% | 95.3% | 92.1% | 82.4% | 86.3
6 | C=C(C)[C@@H]1CC[C@]2(COCCCN)CC[C@]3(C)[C@H](CC[C@@H]4[C@@](C)(CCCNCCCN)[C@H](C(=C)C)CC[C@]43C)[C@@H]12 | -53.4% [100 µM] (active) | -23.1% [100 µM] (active) | -74.1% [100 µM] (active) | -60.1% [100 µM] (active) | -51.5% [100 µM] (active) | -53.9% [100 µM] (active) | -55.1% [100 µM] (active) | -72.4% [100 µM] (active) | -49.7% [100 µM] (active) | -63.3% [100 µM] (active) | -59.3% [100 µM] (active) | -60.8% [100 µM] (active) | -52% [100 µM] (active) | -79.8% [100 µM] (active) | -62.4% [100 µM] (active) | -67.5% [100 µM] (active) | -77.1% [100 µM] (active) | -77% [100 µM] (active) | -26.9% [100 µM] (active) | –
7 | O=C(Nc1cccc2cccnc12)c1cc(C(=O)c2ccc(Cl)cc2)n2ccc(-c3ccncc3)cc12 | 99.1% | 100% | 86.6% | 104% | 103% | 95.3% | 97.2% | 104% | 101% | 98.2% | 112% | 107% | 101% | 81.4% | 108% | 99.7% | 83.4% | 90.5% | 115% | –
